PubChem BioAssay (EPA / NIEHS)
Activity calls are given as the source filed them. The calls were made as follows: active = hit-call score of the fitted dose curve at least 0.9, where 1 is the maximum; inconclusive = response in the unintended direction; inactive = score below 0.9.

Each molecule was assayed against PGR (gene 5241) (UniProt P06401) (assay: TOX21_PR_BLA_Followup_Antagonist_ratio: Tox21 HEK293 Progesterone Receptor (PR) Antagonism Beta-lactamase Follow-Up Assay, Ratio (AID 2283934)).
Protocol: TOX21_PR_BLA_Followup is a secondary assay for specificity for the TOX21_PR_BLA_Agonist assay. To differentiate true PR agonists from cytotoxic substances, this follow up assay is multiplexed with a cell viability assay. The compounds were also tested for auto fluorescence that may interfere with the biological target readout resulting in potential false positives and/or negatives. To identify the compounds that stimulate PR signaling, a PR-UAS-bla GripTite cell line i.e. PR-UAS-bla HEK293T (Invitrogen, Carlsbad, CA, USA) containing a beta-lactamase reporter gene under the control of an UAS response element was used to screen Tox21 10K compound library. The cytotoxicity of the Tox21 compound library against the PR-bla cell line was tested in parallel by measuring the cell viability using CellTiter-Glo assay in the same wells. TOX21_PR_BLA_Followup_Antagonist_ratio is an assay readout measuring reporter gene via receptor activity and designed using inducible reporter (beta lactamase induction) detected with GAL4 b-lactamase reporter gene. The signal is derived from the ratio of cleaved (ch2) to uncleaved (ch1) reporter gene substrate used as the measure of target activity.Data from the assay component TOX21_PR_BLA_Followup_Antagonist_ratio was analyzed into 1 assay endpoint. This assay endpoint, TOX21_PR_BLA_Followup_Antagonist_ratio, was analyzed in the positive analysis fitting direction relative to DMSO as the negative control and baseline of activity. Using a type of inducible reporter, measures of receptor for gain-of-signal activity can be used to understand the reporter gene at the pathway-level as they relate to the gene NR3C3. Furthermore, this assay endpoint can be referred to as a primary readout, because this assay has produced multiple assay endpoints where this ratio serves a reporter gene function to understand target activity. To generalize the intended target to other relatable targets, this assay endpoint is annotated to the nuclear receptor intended target family, where the subfamily is steroidal.
Assay Protocol: PR-UAS-bla HEK293T cells were dispensed at 3,000 cells/4 uL of assay medium containing 2% charcoal stripped FBS per well into black wall/clear-bottom 1536-well plates using a Multidrop Combi (ThermoFisher Scientific, Waltham, MA) dispenser. After the assay plates were incubated at a 37C and 5% CO2 for 6 hr, 23 nL of compounds dissolved in DMSO, positive controls or DMSO only was transferred to the assay plate by a Pintool station (Kalypsys, San Diego, CA), followed by addition of 1 uL (1nM as final concentration) of Promegestone (R5020) in assay medium using a BioRAPTR FRD (Flying Reagent Dispenser, Aurora Discovery, San Diego, CA). The plates were incubated at 37C and 5% CO2 for 16 hr. Then 1 uL of LiveBLAzer B/G FRET substrate was added using a FRD. After the plates were incubated at room temperature for 2 hours, fluorescence intensity was measured by an Envision plate reader (PerkinElmer, Shelton, CT).

Sequence of PGR (gene 5241) (P06401 whole entry, looked up): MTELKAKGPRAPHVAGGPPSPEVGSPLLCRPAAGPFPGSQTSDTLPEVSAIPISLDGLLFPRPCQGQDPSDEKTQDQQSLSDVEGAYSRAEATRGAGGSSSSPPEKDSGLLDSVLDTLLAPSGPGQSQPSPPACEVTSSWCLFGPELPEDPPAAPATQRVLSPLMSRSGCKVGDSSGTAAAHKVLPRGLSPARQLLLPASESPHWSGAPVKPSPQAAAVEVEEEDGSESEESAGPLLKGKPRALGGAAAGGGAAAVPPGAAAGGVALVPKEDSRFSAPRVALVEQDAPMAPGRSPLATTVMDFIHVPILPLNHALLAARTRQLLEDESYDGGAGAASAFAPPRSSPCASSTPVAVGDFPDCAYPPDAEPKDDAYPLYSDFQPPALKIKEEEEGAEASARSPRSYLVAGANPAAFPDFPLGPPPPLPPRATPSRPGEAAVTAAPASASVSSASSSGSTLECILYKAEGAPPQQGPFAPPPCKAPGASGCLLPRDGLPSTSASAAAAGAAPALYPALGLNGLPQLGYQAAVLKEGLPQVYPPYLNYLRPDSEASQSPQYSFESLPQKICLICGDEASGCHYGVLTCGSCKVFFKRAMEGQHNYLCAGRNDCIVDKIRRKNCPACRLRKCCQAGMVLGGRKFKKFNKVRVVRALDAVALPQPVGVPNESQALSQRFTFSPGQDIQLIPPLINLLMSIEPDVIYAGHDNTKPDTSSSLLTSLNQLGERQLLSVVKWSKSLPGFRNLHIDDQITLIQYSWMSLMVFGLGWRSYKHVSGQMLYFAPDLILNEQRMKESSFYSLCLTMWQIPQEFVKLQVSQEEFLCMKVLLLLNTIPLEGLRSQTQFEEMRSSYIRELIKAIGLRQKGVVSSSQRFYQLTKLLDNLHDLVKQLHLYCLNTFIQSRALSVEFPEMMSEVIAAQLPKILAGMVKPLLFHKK

SMILES | AC50 | outcome
CC(C)C1CCC(Cc2ccc(Cl)cc2)C1(O)Cn1cncn1 (stereo not given) | 15.8 µM (active) | 
CC12CC1(C)C(=O)N(c1cc(Cl)cc(Cl)c1)C2=O (stereo not given) |  | inactive
CC1(C)CCC(Cc2ccc(Cl)cc2)C1(O)Cn1cncn1 (stereo not given) | 16.8 µM (active) | 
C[C@H]1CCCC(=O)CCC/C=C/c2cc(O)cc(O)c2C(=O)O1 | 14.4 µM (active) | 
Nc1ccc(-c2ccc(N)c(Cl)c2)cc1Cl | 5.01 µM (active) | 
C[C@]12CCC(=O)C[C@@H]1CC[C@@H]1[C@@H]2CC[C@]2(C)[C@@H](O)CC[C@@H]12 |  | inactive
C[C@]12CC[C@H](O)CC1=CC[C@@H]1[C@@H]2CC[C@]2(C)C(=O)CC[C@@H]12 | 16.1 µM (active) | 
Oc1ccc(-c2ccccc2)cc1 | 29.5 µM (active) | 
O=C1C2(Cl)C3(Cl)C4(Cl)C(Cl)(Cl)C5(Cl)C3(Cl)C1(Cl)C5(Cl)C24Cl (stereo not given) | 63 µM (active) | 
Clc1ccc(C2(Cn3cncn3)CC(Br)CO2)c(Cl)c1 (stereo not given) | 37.7 µM (active) | 
